# Data: PubChem BioAssay AID434961 (Broad Institute, 2010)
# Out of some 7,700 compounds screened, about 15 (0.2%) were called active. Another 6% or so got no clear call; they are omitted.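 How the source made its calls: active means more than half of replicate wells with inhibition above about 18% (limit read from the data, passing the limit was not always enough); inconclusive means exactly half of replicate wells above that limit; inactive means fewer than half of replicates above it.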 The full list was thinned out, with actives kept by preference.
# Biological target: Regulator of chromosome condensation (Homo sapiens) + GTP-binding nuclear protein Ran (Homo sapiens) + Importin subunit beta-1 (Homo sapiens) (UniProt P18754+P62826+Q14974)
# Test: inhibitors of Ran–importin-beta complex formation, primary screen, biochemical, CFP-Ran/YFP-importin-beta FRET, RCC1, cell-free (AID 434961);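 further: 0% = DMSO wells and 100% inhibition = RanGDP control wells on each plate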
# Settings: stronger effect = higher value, concentration not given here
row,SMILES,inhibition
1,C[C@@H]1CCCCO[C@@H](CN(C)S(C)(=O)=O)[C@H](C)CN([C@H](C)CO)C(=O)c2cc(NS(=O)(=O)c3ccccc3)ccc2O1,-0.778% (inactive)
2,COc1ccc(S(=O)(=O)N(C)C[C@@H]2Oc3c(NC(=O)c4ccncc4)cccc3C(=O)N([C@@H](C)CO)C[C@H]2C)cc1,-7.21% (inactive)
3,C[C@@H]1CN([C@@H](C)CO)C(=O)c2cccc(NS(C)(=O)=O)c2O[C@@H]1CN(C)Cc1ccncc1,0.304% (inactive)
4,C[C@H](CO)N1C[C@H](C)[C@@H](CN(C)C(=O)Nc2ccc(F)cc2)Oc2c(NS(=O)(=O)c3ccc(Cl)cc3)cccc2C1=O,2.75% (inactive)
5,C[C@H](CO)N1C[C@H](C)[C@H](CN(C)C)Oc2c(NC(=O)Nc3ccc(C(F)(F)F)cc3)cccc2C1=O,-2.27% (inactive)
6,Cc1noc(C)c1NC(=O)N(C)C[C@@H]1Oc2ccc(NC(=O)C3CC3)cc2CC(=O)N([C@@H](C)CO)C[C@H]1C,3.34% (inactive)
7,Cc1noc(C)c1NC(=O)N(C)C[C@@H]1Oc2ccc(NC(=O)Nc3cccc4ccccc34)cc2C(=O)N([C@H](C)CO)C[C@H]1C,-0.0777% (inactive)
8,CNC[C@H]1Oc2c(cccc2N(C)C)C(=O)N([C@H](C)CO)C[C@H]1C,-1.15% (inactive)
9,C[C@H]1CCCCO[C@H](CN(C)C(=O)CCC(F)(F)F)[C@@H](C)CN([C@@H](C)CO)C(=O)c2cc(NC(=O)CCC(F)(F)F)ccc2O1,4.31% (inactive)
10,Cc1noc(C)c1NC(=O)Nc1ccc2c(c1)CC(=O)N([C@@H](C)CO)C[C@H](C)[C@@H](CN(C)S(=O)(=O)c1cccs1)O2,0.0231% (inactive)
11,C[C@@H]1CN([C@@H](C)CO)C(=O)Cc2cc(NS(=O)(=O)c3cn(C)cn3)ccc2O[C@H]1CN(C)S(=O)(=O)c1ccc(Cl)cc1,-7.4% (inactive)
12,Cc1noc(C)c1S(=O)(=O)Nc1cccc2c1O[C@@H](CN(C)Cc1ccc(C(F)(F)F)cc1)[C@@H](C)CN([C@@H](C)CO)C2=O,-1.54% (inactive)
13,Cc1noc(C)c1NC(=O)Nc1ccc2c(c1)C(=O)N([C@H](C)CO)C[C@H](C)[C@@H](CN(C)C(=O)Nc1c(C)noc1C)OCCCC[C@@H](C)O2,0.0737% (inactive)
14,C[C@H]1CN([C@@H](C)CO)C(=O)Cc2cc(NS(=O)(=O)c3ccccc3)ccc2O[C@@H]1CN(C)Cc1ccc2c(c1)OCO2,0.885% (inactive)
15,C[C@H]1CN([C@@H](C)CO)C(=O)Cc2cc(NC(=O)Cc3cn(C)c4ccccc34)ccc2O[C@@H]1CN(C)C(=O)Nc1ccccc1,0.0312% (inactive)
16,C[C@@H]1CN([C@H](C)CO)C(=O)Cc2cc(NC(=O)C3CC3)ccc2O[C@H]1CN(C)C,-6.15% (inactive)
17,COc1ccc(S(=O)(=O)N(C)C[C@H]2Oc3ccc(NC(=O)Nc4ccc(C(F)(F)F)cc4)cc3CC(=O)N([C@@H](C)CO)C[C@@H]2C)cc1,3.32% (inactive)
18,Cc1noc(C)c1S(=O)(=O)Nc1cccc2c1O[C@H](CN(C)Cc1ccc3c(c1)OCO3)[C@H](C)CN([C@H](C)CO)C2=O,-8.22% (inactive)
19,COc1ccc(NC(=O)N(C)C[C@@H]2Oc3ncc(C#Cc4ccccc4)cc3C(=O)N([C@H](C)CO)C[C@@H]2C)cc1,2.4% (inactive)
20,CNC[C@H]1Oc2ccc(NS(=O)(=O)c3cccs3)cc2CC(=O)N([C@H](C)CO)C[C@H]1C,-0.195% (inactive)
21,CC(C)NC(=O)Nc1ccc2c(c1)C(=O)N([C@@H](C)CO)C[C@@H](C)[C@H](CN(C)S(=O)(=O)c1cccs1)OCCCC[C@H](C)O2,3.77% (inactive)
22,C[C@@H]1CN([C@@H](C)CO)C(=O)Cc2cc(NC(=O)Nc3ccc4c(c3)OCO4)ccc2O[C@H]1CN(C)C(=O)NC1CCCCC1,-2.22% (inactive)
23,C[C@@H]1CN([C@@H](C)CO)C(=O)c2cccc(NS(C)(=O)=O)c2O[C@H]1CN(C)S(=O)(=O)c1cn(C)cn1,0.88% (inactive)

row,SMILES,inhibition
1,C[C@H](CO)N1C[C@H](C)[C@H](CN(C)C(=O)Nc2ccccc2)Oc2ccc(NC(=O)Cc3cn(C)c4ccccc34)cc2CC1=O,2.8% (inactive)
2,C[C@H](CO)N1C[C@H](C)[C@H](CN(C)Cc2ccc3c(c2)OCO3)Oc2ccc(NC(=O)CCC(F)(F)F)cc2CC1=O,0.912% (inactive)
3,C[C@@H]1CN([C@@H](C)CO)C(=O)c2cc(NC(=O)c3ccncc3)ccc2O[C@H]1CN(C)C(=O)Nc1ccccc1,4.49% (inactive)
4,C[C@@H]1CCCCO[C@@H](CN(C)Cc2ccncc2)[C@H](C)CN([C@@H](C)CO)C(=O)c2cc(NS(C)(=O)=O)ccc2O1,-2.5% (inactive)
5,C[C@H](CO)N1C[C@H](C)[C@H](CN(C)Cc2ccncc2)OCCCC[C@H](C)Oc2ccc(NC(=O)CCCN(C)C)cc2C1=O,1.3% (inactive)
6,C[C@@H]1CN([C@H](C)CO)C(=O)c2cccc(NS(=O)(=O)c3ccc(Cl)cc3)c2O[C@@H]1CN(C)C,-2.17% (inactive)
7,CNC[C@@H]1Oc2ccc(NC(=O)CCC(F)(F)F)cc2C(=O)N([C@@H](C)CO)C[C@H]1C,2.65% (inactive)
8,CC(C)NC(=O)N(C)C[C@H]1OCCCC[C@H](C)Oc2ccc(NC(=O)CCCN(C)C)cc2C(=O)N([C@H](C)CO)C[C@@H]1C,-1.47% (inactive)
9,COC(=O)N(C)C[C@@H]1OCc2cn(nn2)CCCC(=O)N([C@@H](C)CO)C[C@@H]1C,2.64% (inactive)
10,C[C@H]1CN([C@@H](C)CO)C(=O)c2cccc(NS(=O)(=O)c3cccs3)c2O[C@H]1CN(C)Cc1ccc(C(=O)O)cc1,-1.12% (inactive)
11,C[C@H]1CN([C@@H](C)CO)C(=O)Cc2cc(NC(=O)Cc3ccccc3)ccc2O[C@@H]1CN(C)S(=O)(=O)c1cccs1,-0.944% (inactive)
12,C[C@@H]1CCCCO[C@@H](CN(C)S(=O)(=O)c2cn(C)cn2)[C@H](C)CN([C@@H](C)CO)C(=O)c2cc(NC(=O)c3ccccc3)ccc2O1,1.13% (inactive)
13,COc1ccc(NC(=O)Nc2ccc3c(c2)C(=O)N([C@@H](C)CO)C[C@@H](C)[C@H](CN(C)Cc2ccc(C(=O)O)cc2)O3)cc1,0.138% (inactive)
14,C[C@H](CO)N1C[C@H](C)[C@@H](CN(C)C(=O)NC2CCCCC2)Oc2ccc(N(C)C)cc2C1=O,3.39% (inactive)
15,C[C@@H]1CN([C@@H](C)CO)C(=O)Cc2cc(NC(=O)Nc3ccc4c(c3)OCO4)ccc2O[C@@H]1CN(C)CC1CC1,2.45% (inactive)
16,Cc1noc(C)c1NC(=O)Nc1ccc2c(c1)C(=O)N([C@@H](C)CO)C[C@@H](C)[C@@H](CN(C)C(=O)CCCN(C)C)OCCCC[C@@H](C)O2,-4.32% (inactive)
17,COc1ccc(CN(C)C[C@H]2Oc3ccc(NC(=O)Cc4cn(C)c5ccccc45)cc3C(=O)N([C@H](C)CO)C[C@H]2C)cc1,-2.11% (inactive)
18,COC(=O)N(C)C[C@H]1OCc2cn(nn2)CCCC(=O)N([C@H](C)CO)C[C@@H]1C,-1.56% (inactive)
19,C[C@@H]1CN([C@@H](C)CO)C(=O)Cc2cc(NC(=O)c3ccncc3)ccc2O[C@H]1CN(C)C(=O)Nc1ccccc1,3.73% (inactive)
20,C[C@@H]1CCCCO[C@H](CN(C)C(=O)C2CCCCC2)[C@H](C)CN([C@@H](C)CO)C(=O)c2cc(NC(=O)c3ccncc3)ccc2O1,2% (inactive)
21,CNC[C@H]1OCCCC[C@@H](C)Oc2ccc(N)cc2C(=O)N([C@H](C)CO)C[C@@H]1C,7.03% (inactive)
22,C[C@H]1CN([C@@H](C)CO)C(=O)c2cccc(NC(=O)c3ccc(-c4nccs4)cc3)c2O[C@H]1CN(C)C(=O)Nc1ccccc1,18.7% (active)
23,Cc1noc(C)c1NC(=O)N(C)C[C@@H]1Oc2ccc(N(C)C)cc2CC(=O)N([C@H](C)CO)C[C@@H]1C,1.55% (inactive)
